Measured values reported in PubChem BioAssay AID2713 (National Center for Advancing Translational Sciences (NCATS), 2010).
Several values for one entry are separate records, joined by “and”; a condition that tells them apart may be missing. Equal values may be shown once. Inconclusive results are not listed. Activity calls are given as the source filed them.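 The calls were made as follows: active = compounds raising survival of Huntington mutant striatal cells while barely changing normal control cells; inconclusive = compounds that make cell death worse; inactive = the rest.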

Assay: qHTS Multiplex Assay to Identify Dual Action Probes in a Cell Model of Huntington: Cytotoxicity in HTT Striatal Cells
Details: STHdhQ111/111 striatal cells, serum-free, ATP luminescence, 24 h
Excerpt: NIH Chemical Genomics Center [NCGC] NIH Molecular Libraries Probe Production centers Network [MLPCN] MLPCN Grant: MH084839-01A1 Assay Submitter (PI): Wei Zheng NCGC Assay Overview: Huntington's disease is a neurodegenerative disorder caused by a trinucleotide repeat expansion in Exon 1 of the Huntingtin gene. The CAG trinucleotide encodes glutamine and polyglutamine expansions cause cell death in selective areas of the brain. Huntington polyglutamine repeats have the tendency to form aggregates which are observable in later stages of the disease. The exact nature of the aggregates, whether toxic, protective, or insignificant, is unclear. A stable PC12 cell line containing a gene fusion of Exon 1 of the Huntingtin gene linked to GFP under the control of the inducible ecdysone promoter were used as the cell-based model of Huntington Disease for high throughput screening. Exon 1 of the Huntingtin gene contained an expansion of 103 polyglutamines (Q103) which, when expressed, caused cell death and distinct, bright GFP aggregates. The amount of cell death and the size and intensity of GFP aggregates increased over time and induction level. The cell death were quantified with a measurement of ATP content in the cells. A maximal 40-50% of cell death was observed when the Huntington gene was induced in this cell line. We optimized this assay in a homogeneous 1536 well format. A quantitative high throughput screen (qHTS) was conducted on the PC12 cells which were induced to express the toxic fusion construct. Small molecules which prevented cell death were identified by using a luminescent ATP quantification method (Perkin Elmer's ATPlite). This assay examines influence on cytotoxicity induced by serum deprivation in normal and Huntington striatal cells.
Freshlay passaged STHdhQ7/7 cells and mutant STHdhQ111/111 Huntington striatal cells were plated at a density of 20,000 cells/well in complete media and allowed to recover overnight at 33C. The next day, media was replaced with serum containing media or serum free media containing the compound. After 24 hours of incubation at 33 C, cells were assayed for ATP content using the Cell Titer-GLO ATP assay from Promega (cat # G7571). ATP/Toxicity Assay in Serum Free Media (SFM) (96 well plate format) 1. Plate 20,000 cells/well and incubate the cells in complete (w/serum) media overnight 2. Remove media, wash twice with PBS and add the SFM w/ or w/o the compound 3. Incubate at 33C; cells can be incubated at 39C for a more dramatic effect 4. ATP measurements after […] treatment, per kit protocol

Cn1nnnc1Sc1ncnc2scc(-c3ccccc3)c12
viability change (measured here: Q7/7 cells, at 30 µM): 33% and 26% | viability change (measured here: Q7/7 cells, at 60 µM): 21% and 15% | viability change (measured here: Q111/111 cells, at 60 µM): 191% and 196% | viability change (at 30 µM): 231% (active) and 240% (active) | viability change (measured here: Q7/7 cells, FBS, at 30 µM): 9% and 8% | viability change (measured here: Q7/7 cells, FBS, at 60 µM): 7% and 5% | viability change (measured here: Q111/111 cells, FBS, at 30 µM): 18% and 16% | viability change (measured here: Q111/111 cells, FBS, at 60 µM): 9% and 8%
